# Data published in PubChem BioAssay.
# Activity calls are given as the source filed them. Unless noted, no rule for the calls is given here.
# Tests used:
# [1] = system: Wnt5a (protein binding on small-molecule microarray); assay: small molecules binding Wnt5a protein – biophysical, small-molecule microarray, 635/667 nm fluorescence, primary screen (AID 1142); details: 635 nm fluorescence, higher = more signal;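 also: fluorescence read at 667 nm with signal to noise per printed feature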
# [2] = ATP-based viability of Huh7 replicon cells – cell-based, CellTiter-Glo luminescence, basal, 48 h, cytotoxicity control for HCV replication inhibitor project, primary screen (AID 1143); details: higher = more signal, called active from +8 up or from −8 down;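 also: Huh7 hepatoma cells carrying a hepatitis C replication reporter with no stimulus; test concentration not given here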
# [3] = Pseudomonas biofilm growth suppression – PAO1 strain, BacTiter-Glo luminescence, LB-PBS, primary screen (AID 1144); details: P. aeruginosa PAO1 biofilm, 12 h, higher = more signal
# [4] = basal CRE-LacZ reporter activity in PC12 – cell-based, unstimulated, primary screen (AID 1145); details: no forskolin, luminescence, 4.5 h, higher = more signal, called active from +8 up or from −8 down
# [5] = forskolin-driven CRE-LacZ activity in PC12 – cell-based, CRE-LacZ reporter, forskolin-stimulated, primary screen (AID 1146); details: luminescence, 4.5 h, higher = more signal, called active from +8 up or from −8 down;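 also: PC12 cells with 6xCRE LacZ reporter stimulated by forskolin 10 µM; beta-galactosidase reporter signal reflecting CREB driven transcription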
# [6] = molecular target: Streptavidin (Streptomyces avidinii) (UniProt P22629); assay: compounds binding control protein streptavidin – biophysical, small-molecule microarray, 635/667 nm fluorescence, artefact control for SMM compound annotation, primary screen (AID 1147); details: higher = more signal;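 also: signal reflects streptavidin binding to arrayed compounds as a control protein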
# Streptavidin (Streptomyces avidinii), sequence (P22629 whole entry, looked up): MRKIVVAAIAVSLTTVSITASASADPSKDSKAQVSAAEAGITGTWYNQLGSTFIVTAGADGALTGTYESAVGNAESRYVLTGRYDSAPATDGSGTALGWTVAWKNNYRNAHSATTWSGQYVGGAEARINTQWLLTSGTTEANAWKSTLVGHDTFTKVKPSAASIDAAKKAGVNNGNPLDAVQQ
# [7] = probe aInhba binding on compound microarray – biochemical, small-molecule microarray, 635/667 nm fluorescence, primary screen (AID 1148); details: higher = more signal;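 also: score merges 667nm spot fluorescence with signal-to-noise for antibody binding to printed compounds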
# Torsin-1A (Homo sapiens) [8] = molecular target: Torsin-1A (Homo sapiens) (UniProt O14656); assay: TOR1A wild-type binding on microarray – cell lysate, small-molecule microarray, lysate, 635/667 nm, primary screen (AID 1149); details: COS7 hTOR1A-WT lysate, 635 nm fluorescence, higher = more signal
# Torsin-1A (Homo sapiens), sequence (O14656 whole entry, looked up): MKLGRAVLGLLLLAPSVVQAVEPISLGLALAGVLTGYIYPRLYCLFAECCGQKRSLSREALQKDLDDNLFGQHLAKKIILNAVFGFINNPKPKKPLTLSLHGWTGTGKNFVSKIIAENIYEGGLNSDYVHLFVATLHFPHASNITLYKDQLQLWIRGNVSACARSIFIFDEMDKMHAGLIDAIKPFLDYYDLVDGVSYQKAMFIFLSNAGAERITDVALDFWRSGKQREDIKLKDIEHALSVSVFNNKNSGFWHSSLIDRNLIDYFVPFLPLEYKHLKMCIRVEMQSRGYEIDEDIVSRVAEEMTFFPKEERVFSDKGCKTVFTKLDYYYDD
# Torsin-1A (Homo sapiens) [9] = molecular target: Torsin-1A (Homo sapiens) (UniProt O14656); assay: torsin A mutant lysate binding on microarrays – cell lysate, small-molecule microarray, COS7 lysate, 635/667 nm fluorescence, primary screen (AID 1150); details: COS7 hTOR1A mutant lysate, 635 nm fluorescence, higher = more signal;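 also: score pools 667 nm emission and signal to noise measuring lysate protein binding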
# [10] = system: Sonic hedgehog protein (Shh); assay: Sonic hedgehog microarray binding compounds – biochemical, small-molecule microarray, 635/667 nm fluorescence, primary screen (AID 1151); details: 635 nm fluorescence, higher = more signal;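 also: Shh protein binding to compounds spotted on small-molecule microarray slides; score combines spot fluorescence intensity with signal-to-noise across triplicate slides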
# [11] = optical density shifts of acrAB sulA E. coli – strain DRC41, OD650, 48 h, E. coli filamentation inducer project, primary screen (AID 1152); details: higher = more signal, called active from +8 up or from −8 down;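 also: E. coli MC1000 strain DRC41 lacking acrAB efflux pump and sulA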
# [12] = probe aLefty1 binding on compound microarray – biochemical, small-molecule microarray, 635/667 nm fluorescence, primary screen (AID 1153); details: higher = more signal;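 also: score merges spot fluorescence with signal-to-noise ratio from the scanned slide images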
# [13] = plasmodial surface anion channel blockers, osmotic lysis – cell-based, P. falciparum Indochina, OD700, 1 h, primary screen (AID 1154); details: P. falciparum Indochina infected RBC osmotic lysis, higher = more signal, called active from +8 up or from −8 down
# [14] = plasmodial surface anion channel blockers, osmotic lysis – cell-based, P. falciparum Indochina, OD700, 2 h, primary screen (AID 1155);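 also: lysis reports solute entry through the parasite surface anion channel PSAC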; details: P. falciparum Indochina infected erythrocytes, higher = more signal, called active from +8 up or from −8 down
# [15] = changes in parasitized red cell lysis, either direction – P. falciparum Indochina, OD700, 3 h, PSAC antagonist project, primary screen (AID 1156); details: P. falciparum-infected erythrocytes, osmotic lysis, higher = more signal, called active from +8 up or from −8 down
# [16] = plasmodial surface anion channel blockers, osmotic lysis – cell-based, P. falciparum Indochina, OD700, 18 h, primary screen (AID 1157); details: P. falciparum Indochina infected erythrocytes, osmotic lysis OD700, 18 h; higher = more signal, called active from +8 up or from −8 down
# [17] = S6 kinase pathway phospho-S6 level changes – cell-based, A549, cytoblot, luminescence, serum-stimulated, primary screen (AID 1158); details: 5 h, higher = more signal;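 also: serum-stimulated A549 lung adenocarcinoma cells; signal is phosphorylated S6 detected by cytoblot immunostaining with HRP secondary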
# [18] = molecular target: NADPH oxidase 2 (Homo sapiens) (UniProt P04839); assay: compounds shifting NOX2 Amplex Red fluorescence – cell-based, HEK293-NOX2, PMA-stimulated, NOX inhibitor project, primary screen (AID 1159); details: 45 min, higher = more signal, called active from +8 up or from −8 down; also: test concentration not given here
# NADPH oxidase 2 (Homo sapiens), sequence (P04839 whole entry, looked up): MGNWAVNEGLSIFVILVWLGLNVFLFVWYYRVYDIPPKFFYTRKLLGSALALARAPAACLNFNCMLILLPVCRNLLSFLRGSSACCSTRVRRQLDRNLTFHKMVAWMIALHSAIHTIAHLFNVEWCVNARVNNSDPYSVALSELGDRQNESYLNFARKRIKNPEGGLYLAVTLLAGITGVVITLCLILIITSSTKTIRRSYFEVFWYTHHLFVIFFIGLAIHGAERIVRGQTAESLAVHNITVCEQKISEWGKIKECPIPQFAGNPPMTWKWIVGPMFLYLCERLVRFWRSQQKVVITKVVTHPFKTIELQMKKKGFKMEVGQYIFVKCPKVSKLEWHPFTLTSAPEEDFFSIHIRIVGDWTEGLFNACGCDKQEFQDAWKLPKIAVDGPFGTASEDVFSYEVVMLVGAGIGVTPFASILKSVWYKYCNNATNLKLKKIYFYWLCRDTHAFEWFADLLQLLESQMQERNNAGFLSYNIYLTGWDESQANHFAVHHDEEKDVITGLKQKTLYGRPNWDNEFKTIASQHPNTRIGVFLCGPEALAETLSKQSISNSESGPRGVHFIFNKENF
# [19] = molecular target: NADPH oxidase 4 (Homo sapiens) (UniProt Q9NPH5); assay: compounds shifting NOX4 Amplex Red fluorescence – cell-based, HEK293-NOX4, tetracycline-induced, NOX inhibitor project, primary screen (AID 1160); details: HEK293-NOX4, Amplex Red H2O2 fluorescence, 45 min; higher = more signal, called active from +8 up or from −8 down
# NADPH oxidase 4 (Homo sapiens), sequence (Q9NPH5 whole entry, looked up): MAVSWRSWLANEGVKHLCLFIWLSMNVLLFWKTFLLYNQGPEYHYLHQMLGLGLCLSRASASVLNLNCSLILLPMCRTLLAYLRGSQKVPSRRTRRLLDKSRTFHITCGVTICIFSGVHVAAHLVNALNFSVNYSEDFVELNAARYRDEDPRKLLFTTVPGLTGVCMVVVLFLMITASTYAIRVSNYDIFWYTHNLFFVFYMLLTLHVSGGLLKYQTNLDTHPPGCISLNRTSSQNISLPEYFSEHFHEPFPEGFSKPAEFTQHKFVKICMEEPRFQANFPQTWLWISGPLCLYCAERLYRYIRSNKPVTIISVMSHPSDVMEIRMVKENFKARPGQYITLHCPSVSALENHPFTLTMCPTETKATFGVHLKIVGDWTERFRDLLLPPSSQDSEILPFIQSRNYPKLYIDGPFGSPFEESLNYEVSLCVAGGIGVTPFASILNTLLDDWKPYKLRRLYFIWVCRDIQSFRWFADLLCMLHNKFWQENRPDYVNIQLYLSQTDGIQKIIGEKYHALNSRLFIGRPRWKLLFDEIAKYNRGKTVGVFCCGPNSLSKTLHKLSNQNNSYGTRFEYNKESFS
# [20] = molecular target: NADPH oxidase 5 (Homo sapiens) (UniProt Q96PH1); assay: compounds shifting NOX5 Amplex Red fluorescence – cell-based, HEK293-NOX5, NOX inhibitor project, primary screen (AID 1161); details: HEK293-NOX5, ionomycin, 45 min, higher = more signal
# NADPH oxidase 5 (Homo sapiens), sequence (Q96PH1 whole entry, looked up): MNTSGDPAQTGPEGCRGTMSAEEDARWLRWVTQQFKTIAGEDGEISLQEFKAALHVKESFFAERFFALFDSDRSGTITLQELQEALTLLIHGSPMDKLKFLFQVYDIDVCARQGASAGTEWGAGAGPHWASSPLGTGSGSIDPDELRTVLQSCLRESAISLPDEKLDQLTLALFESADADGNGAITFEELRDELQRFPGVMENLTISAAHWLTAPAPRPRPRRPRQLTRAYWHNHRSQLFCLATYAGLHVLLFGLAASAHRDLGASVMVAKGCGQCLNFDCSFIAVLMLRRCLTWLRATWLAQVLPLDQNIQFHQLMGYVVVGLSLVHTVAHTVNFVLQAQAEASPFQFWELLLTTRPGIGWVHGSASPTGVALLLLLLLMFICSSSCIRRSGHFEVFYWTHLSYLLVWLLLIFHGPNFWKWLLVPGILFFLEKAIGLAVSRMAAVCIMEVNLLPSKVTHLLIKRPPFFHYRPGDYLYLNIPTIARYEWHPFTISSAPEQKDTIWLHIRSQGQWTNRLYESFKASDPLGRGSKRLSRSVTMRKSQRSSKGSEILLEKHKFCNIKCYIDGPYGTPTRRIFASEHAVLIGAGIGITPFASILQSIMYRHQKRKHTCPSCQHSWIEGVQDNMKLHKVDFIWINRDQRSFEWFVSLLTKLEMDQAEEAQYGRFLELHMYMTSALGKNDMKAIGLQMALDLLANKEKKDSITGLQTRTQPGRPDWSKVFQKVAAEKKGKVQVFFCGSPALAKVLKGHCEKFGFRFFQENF
SMILES,composite z-score [1],z-score [2],z-score [3],z-score [4],z-score [5],composite z-score [6],composite z-score [7],composite z-score (Torsin-1A (Homo sapiens) [8]),composite z-score (Torsin-1A (Homo sapiens) [9]),composite z-score [10],z-score [11],composite z-score [12],z-score [13],z-score [14],z-score [15],z-score [16],z-score [17],z-score [18],z-score [19],z-score [20]
CN(C)CCCC[C@@H]1NC(=O)[C@H]2C[C@@H](C(=O)NCCCCCNC(=O)CS)[C@@H](c3cccc(OCCO)c3)N2C1=O,0.12,0.358 (inactive),-0.358 (inactive),-0.114 (inactive),0.547 (inactive),0.182,-0.128,0.537,0.749,1.72,-0.728 (inactive),-0.0601,2.9 (inactive),0.55 (inactive),-0.744 (inactive),0.203 (inactive),-0.534,1.76 (inactive),0.749 (inactive),1.13
C#CCN(CC=C(C)C)[C@H](CO)c1ccccc1,-0.0366,-4.16 (inactive),-0.215 (inactive),-0.153 (inactive),0.979 (inactive),0.0089,-0.0719,0.247,1.08,0.0568,0.0373 (inactive),0.213,-0.214 (inactive),-1.3 (inactive),-0.717 (inactive),-2.12 (inactive),1.22,-0.0535 (inactive),-0.102 (inactive),-1.84
CN1C2C=C(CCCO)C(C3C(=O)N(C(N)=O)C(=O)C32)C1c1ccc(CN2CCCC2)cc1 (stereo not given),0.269,1.23 (inactive),-0.938 (inactive),-0.83 (inactive),1.31 (inactive),-0.411,-0.299,-0.14,-0.266,-0.138,0.0489 (inactive),-0.189,0.114 (inactive),0.229 (inactive),-0.695 (inactive),-0.11 (inactive),-0.0852,-1.52 (inactive),0.171 (inactive),-0.0223
O=C1NCC(=O)N2[C@@H]1C[C@@H](C(=O)O)[C@H]2c1cccc(OCCO)c1,2.26,-0.095 (inactive),4.41 (inactive),0.822 (inactive),-0.393 (inactive),2.8,2.16,3.24,3.69,1.63,0.0481 (inactive),3.14,2.24 (inactive),1.34 (inactive),-1.22 (inactive),0.572 (inactive),0.863,0.313 (inactive),0.281 (inactive),1.62
CCCCC(O)C1C=CC2C(=O)N(c3ccccc3)C(=O)C2N1Nc1ccccc1F (stereo not given),0.182,0.615 (inactive),-0.571 (inactive),-0.143 (inactive),0.569 (inactive),2.09,0.297,0.31,0.129,-0.0688,-1.06 (inactive),0.328,0.449 (inactive),1.49 (inactive),0.273 (inactive),1.19 (inactive),-1.3,-1.2 (inactive),-4.93 (inactive),-1.88
C=C(COC)/C(=C/C[C@@H](OC(C)=O)c1ccc(CO)o1)c1cnc2ccccc2c1,0.387,-0.0797 (inactive),-1.14 (inactive),0.159 (inactive),-1.6 (inactive),1.3,0.147,0.797,0.73,2.1,0.876 (inactive),0.233,4.44 (inactive),0.759 (inactive),1.56 (inactive),0.307 (inactive),0.0933,0.299 (inactive),-2.98 (inactive),-1.25
[N-]=[N+]=NCc1ccccc1[C@@H]1OC(c2ccc(OCCCO)cc2)=N[C@]1(Cc1ccccc1N=[N+]=[N-])C(=O)N1CCOCC1,1.11,-1.61 (inactive),0.103 (inactive),1.78 (inactive),-0.514 (inactive),1.57,0.636,0.308,0.898,-0.284,-0.66 (inactive),0.628,16.9 (active),3.7 (inactive),1.17 (inactive),1.01 (inactive),0.37,-1.31 (inactive),1.23 (inactive),1.4
CC(C)OC(=O)C=C1C[C@@H](c2ccccc2C(F)(F)F)O[C@@H](c2ccccc2C(F)(F)F)O1,0.0503,-4.32 (inactive),-0.0124 (inactive),0.0798 (inactive),1.22 (inactive),0.215,-0.176,0.217,0.202,0.245,-0.66 (inactive),-0.0011,1.66 (inactive),1.55 (inactive),0.632 (inactive),0.659 (inactive),-0.491,0.441 (inactive),-0.64 (inactive),-0.774
COc1ccc([Si](C)(C)[C@@H]2[C@@H](CC(=O)N3Cc4ccccc4C[C@H]3CO)O[C@]3(C(=O)N(C)c4c(Br)cc(C)cc43)[C@H]2C)cc1,0.251,-5.91 (inactive),-1.41 (inactive),6.12 (inactive),0.0739 (inactive),0.813,-0.0645,1.01,1.19,2.14,0.0945 (inactive),0.297,9.71 (active),2.3 (inactive),0.392 (inactive),1.9 (inactive),2.09,0.0136 (inactive),0.0254 (inactive),-0.0526
CN1C(=O)C2C=CC(C(O)C3CCCCC3)N(Nc3ccc([N+](=O)[O-])cc3[N+](=O)[O-])C2C1=O (stereo not given),0.326,0.729 (inactive),1.17 (inactive),0.626 (inactive),1.37 (inactive),1.2,-0.024,1.27,1.04,-0.0056,-1.06 (inactive),0.181,1.72 (inactive),0.519 (inactive),-0.226 (inactive),0.532 (inactive),-0.511,-1.18 (inactive),0.889 (inactive),0.414
O=C1OCCC/C=C\[C@H]2OC34C=CCN(c5ccc6ccccc6c5)C(=O)[C@H]3N(CCCCCCO)C(=O)[C@@H]4C12 (stereo not given in full),-0.694,0.117 (inactive),-1.7 (inactive),0.61 (inactive),-0.677 (inactive),-1.1,-0.128,-1.12,-1.2,-0.0305,1.63 (inactive),0.325,3.35 (inactive),-0.781 (inactive),0.562 (inactive),-1.46 (inactive),1.4,1.52 (inactive),0.341 (inactive),2.26
CO[C@H]1O[C@H](CO)[C@@H](OC(=O)Nc2ccc(Br)cc2)[C@H](OC(=O)c2cc3ccccc3[nH]2)[C@H]1OC(=O)c1cc2ccccc2[nH]1,0.363,-6.05 (inactive),-2.24 (inactive),2.38 (inactive),-1.15 (inactive),1.22,0.0342,0.154,0.46,0.819,1.99 (inactive),0.12,1.39 (inactive),-1.16 (inactive),-0.368 (inactive),-0.464 (inactive),1.16,-2.75 (inactive),-0.642 (inactive),-2.04
CC(C)(C)OC(=O)CC[C@@]12N=C(c3ccc(OCCCO)cc3)O[C@@H]1c1ccccc1N(CCS(=O)(=O)c1ccccc1)C2=O,0.251,-3.45 (inactive),0.114 (inactive),-0.389 (inactive),-1.71 (inactive),0.901,0.0737,-0.0101,0.537,1.27,0.864 (inactive),0.334,30.9 (active),27.6 (active),3.49 (inactive),8.22 (active),1.84,-0.619 (inactive),0.801 (inactive),-2.14
[N-]=[N+]=NCc1ccccc1[C@@H]1OC(c2ccc(OCCCO)cc2)=N[C@]1(CCS(=O)(=O)c1ccccc1)C(=O)NCCN1CCOCC1,0.808,-0.31 (inactive),-0.174 (inactive),1.24 (inactive),-1.16 (inactive),0.81,0.285,2.1,1.9,0.615,0.36 (inactive),0.461,24 (active),6.42 (inactive),0.854 (inactive),0.763 (inactive),-0.291,0.961 (inactive),1.92 (inactive),2.34
[N-]=[N+]=NCc1ccccc1C[C@@]1(C(=O)NCC(O)CO)N=C(c2ccc(OCCCO)cc2)O[C@@H]1c1ccccc1N=[N+]=[N-] (stereo not given in full),0.63,-3.67 (inactive),-0.68 (inactive),0.209 (inactive),-1.57 (inactive),1.89,0.475,0.73,1.07,-0.762,0.458 (inactive),0.668,30.8 (active),28.7 (active),1.29 (inactive),7.41 (inactive),0.345,-0.00841 (inactive),1.21 (inactive),0.427
COC(=O)[C@@]1(Cc2ccc(F)cc2)[C@H]2c3cc(C(=O)N4CCCC4)n(Cc4cc(C)n(C)n4)c3C[C@H]2CN1C(=O)c1ccccc1,0.639,-2 (inactive),-0.132 (inactive),0.583 (inactive),0.989 (inactive),1.65,0.32,0.0304,1.04,-1.06,-0.859 (inactive),0.291,2.02 (inactive),0.0953 (inactive),0.424 (inactive),0.742 (inactive),-0.301,1.16 (inactive),0.368 (inactive),-0.196
COCCn1c(C(=O)N2CCCC2)cc2c1C[C@H]1CN(C(=O)c3ccccc3)[C@@](Cc3ccc(F)cc3)(C(=O)OC)[C@@H]21,0.45,-1.37 (inactive),-0.727 (inactive),-0.568 (inactive),-0.442 (inactive),1.8,-0.0931,1.42,2.2,-0.554,-1.33 (inactive),0.237,1.15 (inactive),0.137 (inactive),2.62 (inactive),0.642 (inactive),-0.0267,0.236 (inactive),0.191 (inactive),-4.43
